KKLEB cytotox: cytotoxicity in KKLEB CF airway cells, primary screen, cytotoxicity control for CF NF-kB inhibitor project, cell-based, uHTS, fluorescence assay plates | activity change (cytotoxicity), % at 5 µM | 360,000 tested, 0.36% active | AID 602141, 2011 | KKLEB CF airway cells viability, ATPlite luminescence, overnight; active compounds read low; cells stimulated with P. aeruginosa culture filtrate;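 active means corrected activity change at or below -50% at 5 µM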
CF NFkB block: inhibitors of PAF-induced NF-kB signaling, primary screen, cell-based, GFP fluorescence, uHTS; KKLEB NF-kB-GFP reporter, GFP fluorescence overnight; inhibition, % at 5 µM; 360,000 tested, 0.86% active; AID 588850, 2011;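 active means at least 50% inhibition at 5 µM, scaled per plate between neutral and stimulator controls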;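 further: PAF is a Pseudomonas aeruginosa culture filtrate used as stimulus; plate controls were PAF-stimulated DMSO wells for no effect and unstimulated DMSO wells for full effect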
MITF TRPM1 inh: inhibitors of MITF-dependent TRPM1 promoter reporter, primary screen, cell-based, SK-MEL-5, single point, luciferase | 330,000 tested, 0.83% active | AID 488899, 2010 | inhibition, % at 12.5 µM | SK-MEL-5 TRPM1 promoter luciferase, 24 h;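 active means mean inhibition across replicates of 60% or more, whatever share of single replicates reaches that level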
HIF-2a block: HIF-2a reporter inhibitors, primary screen, luminescence, 786-0 RCC cells | 786-0 RCC cells HIF-2a reporter, luciferase luminescence, overnight | inhibition, % at 18.8 µM | 360,000 tested, 0.72% active;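 active means inhibition of the luminescence signal of 40% or more relative to plate controls, in a single-dose primary screen at 18.75 µM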
Peg3 prom inh-1: Peg3 promoter-driven luciferase inhibitors, primary screen, cell-based, HeLa, luciferase luminescence | HeLa PEG-Prom luciferase reporter, overnight | inhibition, % at 20 µM | 360,000 tested, 1.7% active | AID 588405, 2011;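 active means inhibition of at least 50% at 20 µM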
CHOP inh: inhibitors of CHOP promoter induction, primary screen, cell-based, unfolded protein response, luciferase reporter. CHO-K1 CHOP-promoter luciferase, tunicamycin-induced, 15-18 h. inhibition, % at 10 µM. 220,000 tested, 3.8% active;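 active means compounds that reduced the stress-induced luciferase reporter signal by more than about 70% of percent inhibition, limit read from the data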;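 further: 0% = tunicamycin plus vehicle and 100% = wells without tunicamycin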
CHOP inh conf: retest of CHOP induction inhibitors, confirmation, cell-based; AID 504437, 2011; 2,100 tested, 45% active; CHO-CHOP promoter luciferase reporter, tunicamycin-induced, luminescence; shares compounds with CHOP inh; inhibition, % at 10 µM;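 active means mean of three repeat readings of reporter signal inhibition above a set limit, cut at about 70% in these data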;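 further: 0% = tunicamycin plus vehicle and 100% = wells lacking tunicamycin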
Peg3 prom inh-2: Peg3 promoter reporter inhibitors, retest, confirmation, cell-based, HeLa, luciferase reporter, single concentration; shares compounds with Peg3 prom inh-1; HeLa PEG-Prom luciferase reporter, luminescence, overnight; inhibition, % at 20 µM; 1,300 tested, 84% active; AID 602417, 2012;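 active means at 20 µM dose, 40% or more inhibition averaged across four replicates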
Mdm2 MdmX conf: retested Mdm2-MdmX interaction blockers, confirmation, cell-based, luminescence, single concentration, set 2. inhibition, % at 8 µM. AID 504601, 2011. SaOS-2 split-luciferase Mdm2/MdmX complementation. shares compounds with HIF-2a block. 740 tested, 99% active;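 active means mean inhibition of the luminescence signal across two replicates at or above 26 percent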
HIF-2a inh conf: HIF-2a reporter inhibitor retest, confirmation, luminescence, 786-0 RCC cells; shares compounds with HIF-2a block; HIF-2a luciferase reporter luminescence, overnight; AID 651580, 2012; 1,800 tested, 56% active; inhibition, % at 18.8 µM;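 active means mean inhibition across four replicates of at least 40 percent at the single tested concentration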
HIF-1a counter: HIF-1a luciferase reporter signal reduction – MiaPaCa-2 cells, single concentration, counter-screen for HIF-2a inhibitor project, confirmation; shares compounds with HIF-2a block; MiaPaCa-2 HIF-1a luciferase reporter, desferoxamine, overnight; inhibition, % at 18.8 µM; 1,800 tested, 72% active; AID 651589, 2012;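 active means mean inhibition of the reporter signal across four replicates at the single tested dose of 50% or more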
Numbers without * were called inactive; x = no result given; ! = repeats disagree. A selection: hits, their analogues and other compounds. The true share with any hit is near 4.3%.

SMILES	KKLEB cytotox	CF NFkB block	MITF TRPM1 inh	HIF-2a block	Peg3 prom inh-1	CHOP inh	CHOP inh conf	others
CNc1ccc2oc(C[C@H]3O[C@@]4(CC[C@H]3C)O[C@H]([C@H](C)C(=O)c3ccc[nH]3)[C@H](C)C[C@H]4C)nc2c1C(=O)O	-55*	36	102*	87*	91*	106*!	129*	Mdm2 MdmX conf=102*
O=C1NC(=O)N(c2ccc3c(c2)OCO3)C(=O)/C1=C/c1cccs1	-9	9	28	24	32	106*	-17
C[C@H]1CCC[C@H](O)CCCCCc2cc(O)cc(O)c2C(=O)O1	11	35	-3	7	22	18	x
CCN(CC)C(=O)Cn1cc(/C=C2\C(=O)NC(=O)N(c3ccccc3F)C2=O)c2ccccc21	-4	-33	10	44*	58*	x	x	Peg3 prom inh-2=92*
Cc1cccc(C)c1-n1nnnc1C(c1cccc2ccccc12)N1CCC(n2c(=O)[nH]c3ccccc32)CC1 (stereo unspecified)	-8	26	x	-10	43	x	x
CC1(C)N2CC3([N+](=O)[O-])CN1CC([N+](=O)[O-])(C2)C3	8	-7	-2	9	4	20	x
C=C1C(=O)O[C@@H]2C[C@@H](C)[C@@H]3C4OC4C(=O)[C@@]3(C)[C@@H](O)[C@H]12 (stereo partly specified)	-46	92*	101*	88*	96*	107*	110*	HIF-2a inh conf=95*;HIF-1a counter=104*
O=c1[nH]c(CN2CCNCC2)nc2ccccc12	-5	-13	21	11	10	98*	-84
Clc1ccc(CSC(Cn2ccnc2)c2ccc(Cl)cc2Cl)cc1 (stereo unspecified)	17	34	6	9	-1	108*	49
CC(c1ccccc1)n1cncc1C(=O)O (stereo unspecified)	5	-4	1	10	11	23	x
CC(C)N1OC2CC1c1nc3ccccc3n1C2 (stereo unspecified)	6	8	4	0	-5	2	x
C=Cc1cc(OC)c2c(c1)c(=O)oc1c2cc(OC)c2c(O)ccc(C3OC(C)C(O)C(C)(O)C3O)c21 (stereo unspecified)	-25	79*	78*	52*	106*	x	x	Peg3 prom inh-2=98*
Cc1nc2ncnn2c(C)c1CCC(=O)N1CCC2(CC1)OCCO2	8	5	3	7	5	-7	x
c1ccc(Cn2ccnc2)cc1	14	1	-6	12	-7	8	x
CN1C2CCC1CC(OC(c1ccccc1)c1ccc(Cl)cc1)C2 (stereo unspecified)	x	x	x	x	x	8	x
O=C1NC(=O)N(Cc2ccco2)C(=O)/C1=C/C=C/c1ccco1	-15	78*	95*	87*	63*	108*	140*	Peg3 prom inh-2=73*
COc1ccccc1C1C([N+](=O)[O-])=C(N)Oc2c1c(=O)oc1ccccc21 (stereo unspecified)	5	10	1	22	2	5	x
C=C1C(=O)O[C@H]2C[C@@H](C)[C@@H]3C=CC(=O)[C@@]3(C)C[C@H]12	x	x	x	x	x	105*	90*	Mdm2 MdmX conf=103*
O=C1NC(=O)N(Cc2ccccc2Cl)C(=O)/C1=C/c1cccs1	-11	43	56	50*	60*	106*	-30
COc1cc([N+](=O)[O-])c2nc(C)ccc2c1[N+](=O)[O-]	-22	26	10	-10	7	x	x
C[C@H]1CC[C@@H]2[C@@H](C)[C@H]3[C@H](C[C@H]4[C@@H]5CC=C6C[C@@H](O[C@@H]7O[C@H](CO)[C@H](O)[C@H](O[C@@H]8O[C@H](CO)[C@@H](O)[C@H](O)[C@H]8O)[C@H]7O[C@@H]7O[C@@H](C)[C@H](O)[C@@H](O)[C@H]7O)CC[C@]6(C)[C@H]5CC[C@]34C)N2C1	8	-2	43	87*	32	106*	-62	HIF-2a inh conf=31;HIF-1a counter=68*
O=C1NC(=O)C(=Cc2cn(CCOc3ccc4c(c3)OCO4)c3ccccc23)C(=O)N1	-19	-4	-1	13	64*	99*	-13
CCC(C)n1c(O)c(C=Nc2cccc(C(F)(F)F)c2)c(=O)[nH]c1=S (stereo unspecified)	3	9	5	31	6	60	x
Cc1ccc(/C=C2\C(=O)NC(=O)N(CCc3ccc(F)cc3)C2=O)o1	-1	19	10	23	18	105*	-20
O=C1NCN(c2ccccc2)C12CCN(C(c1ccnc3ccccc13)c1nnnn1C1CCCC1)CC2 (stereo unspecified)	-13	26	x	21	21	x	x
SMILES	KKLEB cytotox	CF NFkB block	MITF TRPM1 inh	HIF-2a block	Peg3 prom inh-1	CHOP inh	CHOP inh conf	others
Cc1csc(=N)n1Cc1ccccc1	4	-29	-4	11	-8	6	x
COc1cc(/C=C2\C(=O)NC(=O)N(c3ccccc3)C2=O)c([N+](=O)[O-])cc1OC	-10	-4	6	14	-5	16	x
CC1(C)C[C@H]2C=C(C=O)[C@]3(C=O)C[C@]3(C)[C@H]2C1	-37	77*	88*	23	105*	109*	128*
O=c1[nH]c(O)c(/C=C2/C=CC(c3cc(Cl)ccc3Cl)=N2)c(=O)[nH]1	-5	-83	18	-8	-4	103*	46
Cc1ccccc1[N+](=O)[O-]	-14	2	14	12	4	x	x
CN1C(=O)NC(=O)/C(=C\C=C\c2ccccc2[N+](=O)[O-])C1=O	x	x	x	x	x	99*	-27
Cc1ccc(/C=C2\C(=O)NC(=O)N(Cc3ccccc3Cl)C2=O)o1	-25	43	33	27	24	105*	-28
